From PubChem
CRFBP-R2 block: antagonists of CRF-BP/CRF-R2 complex, primary screen, cell-based, HEK293, calcium dye fluorescence, uHTS; AID 588475, 2011; CRF-induced calcium fluorescence; 350,000 tested, 0.59% active; inhibition, % at 11.8 µM;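 active means inhibition of the ligand-induced calcium signal above about 50% at the single tested concentration, limit read from the data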
NOD2-RIPK2 inh: NOD2-RIPK2 binding disruptors in cells, primary screen, fluorescence, CHO cells, BLA complementation; Receptor-interacting serine/threonine-protein kinase 2 (Homo sapiens), O43353; inhibition, % at 4.98 µM; AID 624267, 2012; 360,000 tested, 0.38% active; CCF4 ratio; in the data active means inhibition above about 21%
TLR9-MyD88 inh: inhibitors of TLR9-MyD88 association in cells, primary screen, cell-based, CHO, BLA complementation, fluorescence; CCF4 FRET ratio; 340,000 tested, 0.21% active; inhibition, % at 4.98 µM; Toll-like receptor 9 (Homo sapiens) + Myeloid differentiation primary response protein …;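 active means inhibition above the mean over all tested compounds plus 3 SD, cut at about 21% in these data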
Target sequence (Q99836 whole entry, looked up): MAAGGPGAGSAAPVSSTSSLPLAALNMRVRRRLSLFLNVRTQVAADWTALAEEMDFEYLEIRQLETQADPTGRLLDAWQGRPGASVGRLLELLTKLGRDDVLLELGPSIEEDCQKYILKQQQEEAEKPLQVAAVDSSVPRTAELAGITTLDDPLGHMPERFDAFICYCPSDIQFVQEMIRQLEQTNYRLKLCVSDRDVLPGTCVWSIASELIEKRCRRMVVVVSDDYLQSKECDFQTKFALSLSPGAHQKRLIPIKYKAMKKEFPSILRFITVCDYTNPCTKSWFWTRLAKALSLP
Target sequence (Q9NR96 whole entry, looked up): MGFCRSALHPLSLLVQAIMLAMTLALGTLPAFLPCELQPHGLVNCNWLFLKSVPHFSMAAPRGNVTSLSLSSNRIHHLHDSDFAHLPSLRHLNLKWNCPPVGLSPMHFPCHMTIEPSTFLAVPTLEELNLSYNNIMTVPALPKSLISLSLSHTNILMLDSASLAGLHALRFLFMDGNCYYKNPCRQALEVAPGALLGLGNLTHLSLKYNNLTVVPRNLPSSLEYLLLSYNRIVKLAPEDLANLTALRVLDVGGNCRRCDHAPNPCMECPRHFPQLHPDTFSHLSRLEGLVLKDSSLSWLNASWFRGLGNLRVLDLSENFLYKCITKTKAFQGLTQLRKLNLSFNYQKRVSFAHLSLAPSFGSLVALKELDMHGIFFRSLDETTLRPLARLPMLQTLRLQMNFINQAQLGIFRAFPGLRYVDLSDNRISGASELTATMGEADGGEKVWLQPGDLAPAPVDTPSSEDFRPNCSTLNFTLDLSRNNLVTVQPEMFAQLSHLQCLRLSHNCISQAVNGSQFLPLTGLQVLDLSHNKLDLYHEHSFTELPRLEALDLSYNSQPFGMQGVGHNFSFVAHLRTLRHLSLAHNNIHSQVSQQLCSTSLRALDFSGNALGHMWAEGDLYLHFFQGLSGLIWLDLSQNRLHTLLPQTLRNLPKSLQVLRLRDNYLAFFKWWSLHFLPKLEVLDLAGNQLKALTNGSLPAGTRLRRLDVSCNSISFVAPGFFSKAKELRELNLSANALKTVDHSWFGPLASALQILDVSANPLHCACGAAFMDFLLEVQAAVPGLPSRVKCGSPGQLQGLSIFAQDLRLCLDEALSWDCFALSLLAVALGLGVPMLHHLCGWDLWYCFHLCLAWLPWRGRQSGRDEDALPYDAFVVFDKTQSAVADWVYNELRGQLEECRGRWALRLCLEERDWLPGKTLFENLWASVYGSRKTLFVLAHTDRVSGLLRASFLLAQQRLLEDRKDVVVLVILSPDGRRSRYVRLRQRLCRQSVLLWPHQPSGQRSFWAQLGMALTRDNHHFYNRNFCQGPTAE
ABHD5 PLIN5 PPI: ABHD5-PLIN5 interaction inhibitors, primary screen, cell lysate, split luciferase complementation, luminescence. Perilipin-5 (Homo sapiens) + 1-acylglycerol-3-phosphate O-acyltransferase ABHD5 (Homo …. Split G. princeps luciferase complementation, 4 h. inhibition, % at 4 µM. 360,000 tested, 0.78% active;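 active means inhibition above the mean inhibition across every tested compound plus 3 SD, cut at about 22% in these data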
TLR4 MyD88 comp: inhibitors of TLR4-MyD88 association in cells, primary screen, cell-based, HeLa CL3-4, BLA complementation, FRET ratio. Toll-like receptor 4 (Homo sapiens) + Myeloid differentiation primary response protein …. HeLa CL3-4 TLR4/MyD88 BLA complementation. inhibition, % at 8.4 µM. 200,000 tested, 0.18% active. AID 861, 2007; in the data active means inhibition above about 25%
HTR2A ag: mouse Htr2a agonists via beta-arrestin recruitment, primary screen, cell-based, luminescence. 5-hydroxytryptamine receptor 2A (Mus musculus), P35363. CHO-K1 mHTR2A beta-arrestin complementation; percent of 30 µM serotonin response. activation, % at 7.6 µM. 360,000 tested, 0.66% active. AID 624169, 2012;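 active means activation above a run cutoff, the mean activation of all tested compounds plus 3 SD, cut at about 14% in these data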
NOD2-RIPK2 conf: NOD2-RIPK2 binding disruptors, retest, confirmation, fluorescence, CHO cells, BLA complementation, triplicate; 1,200 tested, 70% active; AID 624370, 2012; shares compounds with NOD2-RIPK2 inh; inhibition, % at 4.98 µM; CCF4 FRET;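 active means mean inhibition across replicates above a set limit taken from the earlier primary screen, cut at about 21% in these data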
NOD2 BLA counter: NOD2-RIPK2 counterscreen BLA reporter activity. inhibition, % at 4.98 µM. 1,200 tested, 57% active. shares compounds with NOD2-RIPK2 inh. AID 624371. CHO BLA reporter, CCF4 FRET ratio;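 active means mean inhibition above the low-control mean inhibition plus three low-control SD, cut at about 11% in these data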
Numbers stand for hits; i = inactive; nt = no result shown. Compounds with a hit are over-represented: about 2.4% of the library has one in this group of screens.

SMILES	CRFBP-R2 block	NOD2-RIPK2 inh	TLR9-MyD88 inh	ABHD5 PLIN5 PPI	TLR4 MyD88 comp	HTR2A ag	NOD2-RIPK2 conf	NOD2 BLA counter
C[C@H](CO)N1C[C@H](C)[C@@H](CN(C)Cc2ccc(C(=O)O)cc2)Oc2c(NC(=O)C3CC3)cccc2C1=O	i	i	i	i	nt	i	nt	nt
Cn1cc(/C=C/C(=O)c2ccccc2)c2ccccc21	i	25	i	i	nt	i	25	28
COc1cccc(N2C(=O)CC(N3CCN(c4ccc([N+](=O)[O-])cc4)CC3)C2=O)c1 (stereo not given)	i	i	i	i	nt	i	nt	nt
COCCNC(=O)c1cc2c(c(-c3cccc(-c4cc5ccccc5o4)c3)n1)[C@@H](CCO)N(S(=O)C(C)(C)C)C2 (stereo not given in full)	nt	i	nt	i	nt	i	nt	nt
Cc1cc(NC(=O)CSc2nnc(-c3ccccc3Cl)o2)no1	i	47	i	i	nt	i	i	i
CCOC(=O)[C@]12CCC=C1N(Cc1ccco1)C(=O)[C@H](CC(=O)NCc1cccc3ccccc13)C2	nt	i	nt	i	nt	i	nt	nt
Cc1cccc(NC(=O)CNC(=O)c2ccc3c(c2)OCO3)n1	i	38	i	i	nt	i	i	i
CN(Cc1ccccc1)Cc1cc(=O)oc2ccc3ccccc3c12	nt	i	nt	i	nt	i	nt	nt
CC(=O)c1cccc(NC(=O)C2Cc3c(-c4ccccc4Oc4ccccc4)ccnc3O2)c1 (stereo not given)	nt	i	nt	i	nt	i	nt	nt
COC(=O)N1CCN(c2ccc(Cl)c(Cl)c2)CC1	i	i	i	i	i	i	nt	nt
Cc1c(NC(=O)c2ccccc2NC(=O)c2ccccc2)cccc1C(=O)O	i	i	i	i	nt	i	nt	nt
Cc1ccccc1N1CCN(C(=S)c2ccccc2)CC1	i	24	i	i	i	i	i	i
Cc1cc(C)n(C(=O)CNC(=O)/C=C/c2ccccc2)n1	i	i	i	i	i	i	nt	nt
Cc1ccc(NC(=O)CCNC(=O)c2ccccc2Cl)cc1S(=O)(=O)N1CCCCCC1	i	i	i	i	nt	i	nt	nt
COc1c(O)c(=O)n2c3ccccc3c3ccnc1c32	i	26.3	i	i	nt	i	i	17.6
O=c1oc2ccccc2cc1-c1nnc(NCc2ccco2)s1	i	35	i	i	i	i	36	41
COc1cc(OC)c(OC)cc1/C=C/C(=O)c1ccc(NS(=O)(=O)c2ccc(C)cc2)cc1	i	34.4	i	i	i	i	33.5	39.8
COC1C(CO)OC(n2c3c(Cl)cccc3c3c4c(c5c6cccc(Cl)c6[nH]c5c32)C(=O)NC4=O)C(O)C1O (stereo not given)	i	i	i	i	nt	i	nt	nt
Nc1nc2ncccc2cc1C(=O)NC1CCCCC1	nt	i	nt	i	nt	i	nt	nt
Cc1ccc(S(=O)(=O)Oc2ccccc2/C=N/NC(N)=S)cc1	i	24	i	i	i	i	i	i
CO[C@@H]1CN(C)C(=O)c2cc(NC(=O)NC3CCCCC3)ccc2OC[C@@H](C)N(CCc2ccccc2)C[C@@H]1C	nt	i	nt	i	nt	i	nt	nt
CN1CCN(c2ccc(CNC(=O)C3(C)Cc4c(-c5ccc6c(c5)OCO6)ccnc4O3)cc2)CC1 (stereo not given)	nt	i	nt	i	nt	i	nt	nt
CCC(=O)c1ccc(OCC(=O)N2CCN(c3ccccn3)CC2)cc1	i	28	i	i	nt	i	i	i
O=C(CC(=O)N/N=C\c1ccccc1)NCCc1ccccc1	i	22	i	i	nt	i	i	i
